USP1-UAF1 inh: blocks the human USP1/UAF1 deubiquitinase complex. hit rate 0.23% among 390,000. recombinant USP1/UAF1, Ub-Rhodamine cleavage fluorescence. O94782. Potency, µM (titrated, usually from 57.1 µM), without a hit: at the highest dose activity change, negative = inhibition, actives largely listed as inhibitors; also: potency is read from the fitted curve at half-maximal effect; nearly all actives have a fitted effect of over 60% in size
Target sequence (O94782 whole entry, looked up): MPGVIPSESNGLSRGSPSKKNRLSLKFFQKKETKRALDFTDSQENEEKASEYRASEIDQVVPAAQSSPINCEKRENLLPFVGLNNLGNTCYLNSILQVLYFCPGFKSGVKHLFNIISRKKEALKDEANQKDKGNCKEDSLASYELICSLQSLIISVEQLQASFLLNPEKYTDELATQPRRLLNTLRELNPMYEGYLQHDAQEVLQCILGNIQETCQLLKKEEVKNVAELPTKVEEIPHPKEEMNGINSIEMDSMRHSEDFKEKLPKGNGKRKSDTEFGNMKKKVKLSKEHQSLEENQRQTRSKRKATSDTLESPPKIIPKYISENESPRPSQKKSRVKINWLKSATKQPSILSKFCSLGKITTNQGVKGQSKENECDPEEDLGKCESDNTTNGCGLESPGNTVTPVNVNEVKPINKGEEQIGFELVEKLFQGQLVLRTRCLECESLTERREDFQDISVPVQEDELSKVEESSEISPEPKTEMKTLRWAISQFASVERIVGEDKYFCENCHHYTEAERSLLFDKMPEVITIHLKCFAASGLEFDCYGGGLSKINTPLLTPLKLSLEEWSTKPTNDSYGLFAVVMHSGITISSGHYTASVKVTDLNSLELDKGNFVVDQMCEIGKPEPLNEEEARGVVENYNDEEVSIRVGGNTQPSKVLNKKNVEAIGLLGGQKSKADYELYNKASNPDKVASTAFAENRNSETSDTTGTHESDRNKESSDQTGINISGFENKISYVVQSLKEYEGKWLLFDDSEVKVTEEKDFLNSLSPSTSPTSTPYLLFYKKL
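1 nM enzyme complex + cpd, 15 min RT; start with Ub-Rho 150nM final; kinetic fluorescence ex 480/em 540, 6 reads q60 s. Buffer 50mM HEPES pH 7.8, 0.5mM EDTA, 0.1 mg/ml BSA, 1mM TCEP, 0.01% Tween-20.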
Tau fluor counter: counter-screen for tau fibril formation inhibitors; tau K18 P301L Alexa594 fluorescence, heparin fibrillization; AID 1463; Potency, µM (doses to about 57.7 µM), without a hit: top-dose activity change, negative = decrease; hit rate 0.93% among 280,000; also: potency is read from the fitted curve at half-maximal effect; nearly all actives have a fitted effect of over 55% in size
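Human K18 P301L tau (15 uM unlabeled plus 0.24 uM Alexa 594-labeled, final) in 100 mM sodium acetate pH 7 was mixed with compound and 20 uM heparin and incubated 6 hr at 37 C.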
Tau fibril ThT: tau fibrillization inhibition (ThT binding); recombinant tau K18 P301L, heparin-induced fibrillization, ThT fluorescence; Potency, µM (highest dose often 57.4 µM), for inactives: at the highest dose activity, negative = inhibition, hits mostly inhibitors; hit rate 2.1% among 270,000; AID 1460; also: potency is read from the fitted curve at half-maximal effect; nearly all actives have a fitted effect of over 55% in size
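ThT emission at 510 nm, taken 1 hr after adding 30 uM dye, quantifies aggregates formed when 20 uM heparin acts on human tau K18 P301L for 6 hr at 37 C.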
FBPA coupling cs: counter-screen for Giardia aldolase inhibitors: coupling enzyme system; coupling enzyme system counterscreen, AmpLite Red fluorescence; activity change, negative = inhibition, % at 58.2 µM, hits read low; hit rate 0.67% among 290,000; AID 2472; in the data active = activity change below about -30%
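Coupling enzymes only (glyceraldehyde-3-phosphate) + compound, at 57.5 uM final, 10 min RT; add substrate/coupling/AmpLite Red mix, 20 min RT; fluorescence ex 525/em 598 nm. Actives flag coupling-system interference.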
Tau fibril FP: blocks human tau fibril formation measured by polarization | K18 P301L tau heparin fibrillization, Alexa594 FP, 6 h | Potency, µM (series often up to 57.7 µM), inactives show top-dose activity, negative = inhibition, usual class: inhibitors | hit rate 0.39% among 280,000; also: potency is read from the fitted curve at half-maximal effect; nearly all actives have a fitted effect of over 55% in size
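Heparin (20 uM) drove fibril formation of recombinant tau K18 P301L, 15 uM unlabeled with 0.24 uM Alexa 594 label, for 6 hr at 37 C in 100 mM sodium acetate pH 7. Fluorescence polarization (555/632 nm) read 1 hr after 30 uM ThT.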
An asterisk follows results filed as active; ? = inconclusive; . = not tested or not shown; ! = not confirmed by another sample; [ ] = remark or other dose. This is a sample that favours compounds with a hit; in the whole collection about 2.3% have one here. Unless noted, calls follow the shape of the dose curve; as a rule, active = well fitted curve in the direction sought with a large enough effect; inconclusive = small, poorly fitted or top-dose-only effect, or another doubt; inactive = no such curve, though single readings can be large; an effect the other way counts as inactive or inconclusive. % is scaled to controls: 0 for no effect and ±100 for the full control effect.

SMILES | USP1-UAF1 inh | Tau fluor counter | Tau fibril ThT | FBPA coupling cs | Tau fibril FP
COC(=O)N/N=C/c1cn(CCOc2cccc(OC)c2)c2ccccc12 | -14% | . | . | -3 | .
Cc1ccc2onc(CNC(=O)N3CCN(c4cc(Cl)ccc4C)CC3)c2c1 | -14% | -17% | -13% | . | -2%
N#CC1=C(N)NC(SCC(=O)c2ccc(Br)cc2)=C(C#N)C12CCCCC2 | -3% | 13µM*[quencher] | ? | -2 | ?
CC1=NN(C(N)=S)C(=O)C1N=Nc1c(C)cc(C)cc1C (centres undefined) | -17% | -21% | 4.5µM* | 3 | 3%
CC(=O)[C@@H]1[C@@H]2C(=O)N(Cc3ccccc3)C(=O)[C@@H]2C2c3ccccc3C=CN21 (some centres undefined) | 18µM* | -20% | ? | -33* | -14%
Cc1cc(Br)cc2c1N(Cc1ccccc1OC(C)C)C(=O)C2=O | -29% | ? | 25µM* | . | ?
Cc1ccccc1Oc1cc(-n2ncc(Cl)c(Cl)c2=O)ncn1 | -24% | -12% | 10µM* | 2 | ?
NNc1cc([N+](=O)[O-])cc2c1C(=O)N(Cc1ccccc1)S2=O (centres undefined) | -21% | -26% | 25µM* | -16 | ?
COc1cc([N+](=O)[O-])cc(/C=N\NC(=O)C2COc3ccccc3O2)c1O (centres undefined) | -19% | -26% | 10µM* | -3 | 0%
CCn1c2ccccc2c2cc(NC(C)=O)ccc21 | -10% | -22% | -8% | -3 | 4%
CCOC(=O)c1cccc(NC(=O)c2cc(S(=O)(=O)N3CCCC3)cn2C)c1 | ? | 2% | 8% | . | -3%
Cc1ccc(N2CCN(C(=S)c3ccc(-c4ccccc4[N+](=O)[O-])o3)CC2)cc1 | -8% | ? | ? | -2 | -4%
NN1C(=O)/C(=C\c2ccco2)SC1=S | -1% | ? | 32µM* | -26 | ?
O=C(O)c1ccccc1NC(=S)NC(=O)c1sc2ccccc2c1Cl | -11% | -10% | ? | 6 | -8%
CC(C)C(C(=O)O)N1C(=O)/C(=C/c2cccn2C)SC1=S (centres undefined) | ? | 7% | ? | 8 | 1%
Cc1nc(N)sc1N=Nc1ccc(Br)cc1 | -14% | 16µM*[quencher] | 4µM* | -2 | 8%
Cc1cnc(C(=O)Nc2ccc(N3CCN(C(=O)OC(C)(C)C)CC3)cc2)cn1 | -20% | -21% | 1.8µM* | 2 | -7%
CC(C)(C)OC(=O)N1CCC(c2c(C(=O)NCc3ccco3)cnn2-c2ccccc2)CC1 | -22% | -12% | -6% | . | 7%
c1csc(-c2nc3c4ccccc4c4ccccc4c3[nH]2)c1 | -5% | 13µM*[quencher] | ? | -9 | ?
Cc1cc([N+](=O)[O-])nn1CCCC(=O)Nc1cc(Oc2ccc(F)cc2)cc([N+](=O)[O-])c1 | -7% | -3% | -5% | -2 | 3%
COc1ccc(Cc2nc3ccc(C(=O)NCCCN4CCN(C)CC4)cc3o2)cc1 | -9% | 3% | -1% | . | 0%
COc1ccccc1N1CCN(C(CNC(=O)C(=O)NCCc2ccccc2)c2cccnc2)CC1 (centres undefined) | -5% | -5% | -10% | . | ?
O=C(O)CCCNc1cc(N2CCN(C3CCCCC3)CC2)c2noc3c2c1C(=O)c1ccccc1-3 | -26% | ? | 8.9µM* | . | ?
COc1ccc(/C=C2\SC(=O)NC2=S)cc1OC | -21% | -27% | 8.9µM* | 9 | ?
Cc1ccc2c(=O)c(C(=O)c3cccc(Cl)c3)cn(CC(=O)NC3CCCCC3)c2n1 | -12% | -14% | ? | . | -9%
SMILES | USP1-UAF1 inh | Tau fluor counter | Tau fibril ThT | FBPA coupling cs | Tau fibril FP
CCCCNC(=O)c1nn(C)c2c1CSc1ccccc1-2 | -16% | -15% | -12% | . | 0%
Cc1cccc(NC(=O)Cn2c(=O)nc(-c3ccccc3)c3ccccc32)c1C | -5% | 7% | 4% | . | 2%
Cc1ccc(NC(=O)Cn2c(C)cc(C)c(C#N)c2=O)c(Cl)c1 | -8% | -5% | -3% | 2 | 0%
COc1ccc(OC)c2sc(N3CCN(C(=O)CCS(=O)(=O)c4ccc(F)cc4)CC3)nc12 | -21% | -18% | ? | . | -7%
C(=N\NC1=Nc2cccc3cccc1c23)/c1ccccc1 | 38% | -23% | 2µM* | -13 | 8%
NC(=S)n1[nH]c(-c2ccc([N+](=O)[O-])cc2)c(N=Nc2cccc([N+](=O)[O-])c2)c1=O | ? | ? | 11µM* | 5 | -10%
CCSC1=N/C(=C\c2ccc(-c3ccccc3[N+](=O)[O-])o2)C(=O)S1 | -9% | ? | 5µM* | 3 | ?
O=C(CNC1=NCCC1)c1ccc(Cl)cc1 | 1% | -3% | -13% | -36* | 12%
Oc1ccc(C2=NN(c3ccccc3)C(c3ccc(F)cc3)C2)cc1 (centres undefined) | -21% | . | . | 4 | .
Cc1ccsc1/C=C1/C(=O)NN(c2ccccc2)C1=O | 3% | -29% | ? | -12 | 8%
CN1c2ccccc2C(C)(C)C12C=Nc1c(ccc3ccccc13)O2 (centres undefined) | ? | ? | 32µM* | -78* | ?
C=CCN1C(=O)/C(=C/c2ccc(OC(C)=O)c(OCC)c2[N+](=O)[O-])SC1=S | 14µM* | 0% | 4% | -18 | 1%
CC1(C)CC(=O)C(CC2=C(O)CC(C)(C)CC2=O)C(=O)C1 | -12% | -22% | 14µM* | -2 | 28µM*
Cc1c(CNC2CCCCC2)c(C(=O)O)c(C)n1Cc1ccc(F)cc1 | 4% | -6% | -5% | . | -5%
O=C(O)CC12C[C@H]3C[C@@H](C1)CC(n1ncc(N4CCN(c5ccccc5)CC4)c(Cl)c1=O)(C3)C2 | -16% | -3% | -7% | 1 | -3%
N/N=C(\Cc1cscn1)c1ccc(O)cc1O | -20% | -28% | ? | -1 | -2%
Cc1ccc(NC2CCCN(C(=O)c3ccoc3C)C2)cc1C (centres undefined) | -3% | . | . | . | .
Cc1ccc(S(=O)(=O)Nc2nsc(N)n2)cc1 | -4% | -23% | 11µM* | 0 | 18µM*
CN(C)c1ccc(C=c2c3ccccc3n3c2cc(-c2ccccc2)[n+]3C)cc1 | 18µM* | . | . | . | .
Cc1ccc(O)c(-c2n[nH]c3c2C(c2ccccc2F)N(Cc2ccco2)C3=O)c1 (centres undefined) | ? | ? | ? | . | -9%
O=C1OCCN1C(=O)[C@H]1[C@H](c2ccc(F)cc2)C(c2cccc(Cl)c2)=NN1c1ccccc1 | -17% | ? | -4% | -3 | -10%
COc1ccc(N/C=C\C(=O)c2ccc(Br)cc2)cc1OC | -16% | -10% | 3.2µM* | 1 | 0%
O=C(Cn1c(=O)n(Cc2nc(-c3ccccc3)no2)c(=O)c2ccccc21)Nc1cccc(C(F)(F)F)c1 | -21% | ? | 19% | . | 10µM*
COC(=O)C1=C(C)N=C2SCCC(=O)N2C1c1cc(Br)ccc1OC (centres undefined) | -9% | ? | 5µM* | -1 | 3%
Cc1nc2ccccn2c(=O)c1NC(=O)c1ccccc1Cl | -20% | 4% | 1% | . | -2%
COc1cc(CCC(N)c2cccc(O)c2)cc(OC)c1OC (centres undefined) | 1% | . | . | . | .
